Rows were chosen to be rich in hits. Some 7.9% of all compounds tested hit in one or more screens of this group.
MARV entry inh = inhibitors of Marburg virus binding or cell entry. AID 540276. 1.8% of 300,000 active. Potency, µM (doses to about 37.8 µM), usual class: inhibitors. Marburg virus pseudotyped entry inhibition, cell reporter; calls by dose curve; tested in HEK293 cells
FMDV antiviral = antivirals against foot and mouth disease virus; FMDV antiviral cell-based qHTS; Potency, µM (doses to about 57.9 µM), hits mostly inhibitors; 1.2% of 410,000 active; calls by dose curve; tested in HEK293T cells; further: read-out not given here; nearly all actives have a fitted effect of over 45% in size
HCV inhibitor = HCV inhibition; Potency, µM (titrated, usually from 41.8 µM), most hits filed as inhibitors; 3.4% of 340,000 active; Huh7.5.1 HCVcc-Cre infection, luciferase reporter, 44 h; active means well fitted inhibition curve with a large enough effect; inconclusive means small, poorly fitted or top-dose-only effect, or another doubt; inactive means no such curve, though single readings can be large or run the other way
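Compounds are dispensed onto cells plated 4 h earlier at 1,000 per well, with HCVcc-Cre virus (about 0.5 moi) added next. Following 44 h of culture, luminescent signal is measured for 15 sec after 15 min with substrate at room temperature.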
LASV entry inh = inhibitors of Lassa virus binding or cell entry | Potency, µM (series often up to 37.9 µM), most hits filed as inhibitors | 1.2% of 300,000 active | Lassa virus pseudotype entry inhibition, cell reporter | AID 540256; calls by dose curve; tested in HEK293 cells; further: nearly all actives have a fitted effect of over 50% in size
HCMV inh = inhibitors of human cytomegalovirus. HFF cells, HCMV-luciferase reporter, 72 h; active compounds read low. 4.5% of 410,000 active. activity change, negative = inhibition, % at 57.5 µM. AID 1259415; in the data active means activity change below about -60%; inconclusive means no clear call, values can overlap the other calls; inactive means above about -39%
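Two-dose cell screen: HFF monolayers treated with compounds and infected with luciferase-expressing HCMV at 1 PFU/cell, 72 h at 37C, then lysed for luciferase measurement.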
Large screens that a line does not name were inactive; ! = a repeat was not active.

CC1=C(C(=O)Nc2ccccc2C)C(c2ccccn2)n2nc(SCc3ccccc3F)nc2N1 (configuration not stated)	none (no result: HCV inhibitor)
Cc1cc(C)cc(N2CCn3c2nc2c3c(=O)n(C/C=C/c3ccccc3)c(=O)n2C)c1	HCMV inh inconclusive (no result: MARV entry inh, HCV inhibitor)
Cc1ccc(N2C(=O)NC(=O)/C(=C\c3cc(C)n(-c4sc5c(c4C#N)CCCC5)c3C)C2=O)cc1	MARV entry inh 2.5µM, FMDV antiviral inconclusive, LASV entry inh inconclusive
O=[N+]([O-])c1cccc(-c2ccc(/C=N/Nc3nc(N4CCCCC4)nc(N4CCCCC4)n3)o2)c1	MARV entry inh inconclusive, HCV inhibitor 11µM, LASV entry inh inconclusive
CCC(CC)C(=O)Nc1cccc(C(=O)Nc2ccc3c(c2)OCO3)c1	HCV inhibitor 7.9µM
O=S1(=O)CC(N2CCCC2)CN1Cc1cn(Cc2cccc(C(F)(F)F)c2)nn1 (configuration not stated)	none (no result: MARV entry inh, HCV inhibitor, LASV entry inh)
CN=c1scc(-c2ccccc2F)n1/N=C(\C)c1cccnc1	MARV entry inh inconclusive, HCV inhibitor 31.6µM, LASV entry inh inconclusive
COc1ccc(CCNC(=O)c2ccc(=O)[nH]c2)cc1OC	MARV entry inh inconclusive, LASV entry inh inconclusive
O=c1c(-c2ccccc2)c(O)c2ccccc2n1-c1ccccc1	HCMV inh -64
CN(CC(=O)Nc1cccc(F)c1)C(=O)c1cccnc1Sc1ccccc1Cl	none
C#CCN(C[C@@H]1[C@@H](OC(=O)NCc2ccccc2F)[C@@H](OC(=O)NCc2ccccc2F)Cn2c(=O)ccc(=O)n21)S(=O)(=O)c1ccc(C)cc1	FMDV antiviral 14µM, HCMV inh -100 (no result: MARV entry inh, HCV inhibitor, LASV entry inh)
N=c1c2c(-c3ccccc3)c(-c3ccccc3)oc2ncn1CCN1CCOCC1	MARV entry inh inconclusive, FMDV antiviral inconclusive, HCV inhibitor inconclusive
Cc1ccc(Cc2nc3ccccc3nc2SCC(=O)NCCc2ccccc2)cc1	none (no result: MARV entry inh, HCV inhibitor)
Cc1cc(NC(=O)COC(=O)c2c(C)noc2C)ccc1Br	MARV entry inh inconclusive, HCMV inh inconclusive
COc1cc(/C=N/Nc2nc(Nc3ccccc3)nc(N3CCCCC3)n2)ccc1OCC(=O)O	none
CCOc1ccc(CCNC(=O)CN2C(=O)c3cccnc3Oc3ccc(C)cc32)cc1OCC	none (no result: MARV entry inh)
Cc1coc2cc3oc(=O)c(CCC(=O)NCc4ccccn4)c(C)c3cc12	HCV inhibitor 1µM (no result: MARV entry inh, LASV entry inh)
O=C(NC1CCCCCC1)c1ccc(CS(=O)Cc2cccc(Cl)c2)o1 (configuration not stated)	none (no result: MARV entry inh, LASV entry inh)
CC(C)C(=O)N1CCN(c2ccc(NC(=O)c3ccc([N+](=O)[O-])o3)cc2Cl)CC1	MARV entry inh inconclusive, FMDV antiviral 25.1µM, HCV inhibitor 10µM, LASV entry inh inconclusive, HCMV inh -99.9
CCN(C(=O)c1ccc(C(C)(C)C)cc1)c1nnc(Cn2nnc3ccccc32)s1	MARV entry inh inconclusive, FMDV antiviral inconclusive, HCV inhibitor 1µM, LASV entry inh inconclusive, HCMV inh -65.1
COc1ccc(C(=O)OC(C)C(=O)NC2CCCCC2C)cc1S(=O)(=O)N1CCOCC1 (configuration not stated)	HCMV inh -98
COc1ccc(CN2CCN(Cc3ccccc3)CC2)c(OC)c1	MARV entry inh 18.3µM (no result: HCV inhibitor)
COc1cccc(C(=O)Nc2nc3c(s2)CCCC3)c1	none (no result: HCV inhibitor)
OC1(c2cccnc2)CCN(Cc2ccc3c(c2)CN(Cc2ccsc2)CCO3)CC1	none (no result: MARV entry inh, HCV inhibitor, LASV entry inh, HCMV inh)
Cc1ccc(NCc2nc(SCC(=O)Nc3ccccc3)n[nH]2)cc1	none
O=C(c1ccc2c(Cl)c3c(nc2c1)CCCC3)N1CCN(c2ccccc2)CC1	none (no result: HCV inhibitor)
CCCNC(=O)NS(=O)(=O)c1ccc(Cl)cc1	FMDV antiviral inconclusive
N=c1n(CCN2CCOCC2)c2ccccc2n1CC(O)COc1ccccc1 (configuration not stated)	MARV entry inh inconclusive
CCCN(CCC)CCCNC(=O)c1cn(CC)c2ccc(S(=O)(=O)N3CCc4ccccc4C3)cc2c1=O	MARV entry inh inconclusive, HCV inhibitor inconclusive, LASV entry inh inconclusive, HCMV inh -82!
Cc1cc2c(cc1C)NC(CC(=O)NCc1ccccc1)C(=O)N2 (configuration not stated)	HCV inhibitor inconclusive, LASV entry inh inconclusive, HCMV inh -108.6
